Substitutions are numbered along the chain they refer to. Whole data set: some 24,000 sequences, median “enrichment r” near 0.99, cut for the highest 2% near 3.7. The sample holds the highest values, similar sequences and a random draw of the others, so the mix is not that of the screen.

Sequences and labels used below:
T1: UNK ZnF1-3 (human, UniProt Q9C0B0 31-174)
T1 sequence: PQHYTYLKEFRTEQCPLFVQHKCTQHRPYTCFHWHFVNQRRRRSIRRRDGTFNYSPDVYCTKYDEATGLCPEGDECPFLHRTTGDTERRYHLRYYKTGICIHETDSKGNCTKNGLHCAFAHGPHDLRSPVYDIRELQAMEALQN

B1: chr1:88750987:88750988:+_ENSMUSG00000053333_ENSMUST00000065694|mus_mus|FALSE|FALSE (ssRNA)
RNA: GGGAGUUCUACAGUCCGACGAUCUGAUAAGCCUCUUGUGUCCUGUGGUAUGGGGGUGUUCUCAUCUUUCAUAACUGGAGUACUAGAAUCUUCUUUUCCUCUGUCAGGAGUAGAGAUUGACAAUUUCUUAACACCAUCAACCAGCAACAGAGGAUUGAGCAUCA
B2: chr18:33744517:33744518:+_ENSG00000134759_ENST00000351393|hu_hu|motif|central (ssRNA)
RNA: GGGAGUUCUACAGUCCGACGAUCUAAGAACUUCUCAUUAGGUGAGAAGGCCAUCUGCGUGACUGUCAAACUGUGGAAAACGGAAUUCUGCACCUGUUUCCAAGAUGUAGUGUUCCAAAGAAUGAUAGCUGCAUGCUCUUUCUUCAACAGAGGAUUGAGCAUCA
B3: chr4:115894766:115894767:+_ENSMUSG00000028698_ENSMUST00000030464|mus_hu|mus_mus_mus_hu_True|38_38 (ssRNA)
RNA: GGGAGUUCUACAGUCCGACGAUCUUCCACACGGAAAUGUACUUCGGGUUUUCCAACGGCCAGUACCAGUCCGGCCAAACUACCCGAACAGGGUCCUGUCCUCCUCUCCUACAGAACACAACAAAAUGCCCCCGAACUUUCAAGCAACAGAGGAUUGAGCAUCA
B4: chr14:31813938:31813939:-_ENSMUSG00000021917_ENSMUST00000162092|perfect_dup|motif|central (ssRNA)
RNA: GGGAGUUCUACAGUCCGACGAUCAACUAUGUAGACAGUCCACCCAAACUGUUCAGCCACGUACCCGUAGAUAAACCCAACGGUUGCAGAAAAAAGAAUGAUCCCCUGAAACAUCUGUUCAGCUAGUUUCUGCCCCUUGUAAUCCAACAGAGGAUUGAGCAUCA
B5: chr3:138121269:138121270:+_ENSG00000158186_ENST00000289104|hu_hu|FALSE|FALSE (ssRNA)
RNA: GGGAGUUCUACAGUCCGACGAUCCAGGUGGCUUCCUUGUCUCUUUGAGAGGUGGGAAAGCCCGUGCCCUCUGGGCAAAGCCAGACCCUGUCUGCUCCCUGCCCACCUGCCCUUCUCCCUUCCUGUACCAAGUCCUUGGGCCAACAACAGAGGAUUGAGCAUCA
B6: chr2:153237265:153237266:-_ENSMUSG00000061411_ENSMUST00000109784|mus_hu|motif|central (ssRNA)
RNA: GGGAGUUCUACAGUCCGACGAUCAAAAAAAAAAAAAAAAAAGUGUCCUUGUGCCCAAAGUCUCAGGUGCUUGGAGUGUGGCGGGAAACAGCUCUUUUGGAUCCCACCUCUUUCAAAAACAAAAUGUACCAACUGGUGAGGCAGCAACAGAGGAUUGAGCAUCA
B7: chr7:72892646:72892647:-_ENSG00000009954_ENST00000339594|hu_hu|FALSE|FALSE (ssRNA)
RNA: GGGAGUUCUACAGUCCGACGAUCCUUGUCACUGUGCUUCCCUGGUUUCUUGGCAGGUGGGCCUUUUUUAGGAAUGUGAAAGUUAGUGUGCAGCUUAUUGGGCGACAUCAUCUUCAUCAUUUCUUCUAGAUGUUCUUCAGGAGACAACAGAGGAUUGAGCAUCA
B8: chr2:153237265:153237266:-_ENSMUSG00000061411_ENSMUST00000109784|mus_mus|mus_mus_mus_hu_False|1_58 (ssRNA)
RNA: B6 RNA with U78C, G79A, G82U, G83A, G137A, A138G, G140C, C141A, A142G
B9: chr10:70731730:70731731:+_ENSG00000165732_ENST00000354185|hu_hu|motif|central (ssRNA)
RNA: GGGAGUUCUACAGUCCGACGAUCAACCUCAGGGAUGUCUAACCCACGUGCAGCAACAUUGGUUGCCACCAAAACUCCAAAACGGCCAUUUCUAAAACCUUUCAGGGUGAUUUCCCUUUGCUUCUGUGGAAUGUCUCCAUGCAACAACAGAGGAUUGAGCAUCA
B10: chr2:153237265:153237266:-_ENSMUSG00000061411_ENSMUST00000109784|mus_mus|mus_mus_mus_hu_False|1_78 (ssRNA)
RNA: B6 RNA with G66A, G82U, G83A, G137A, A138G, G140C, C141A, A142G
B11: chr2:153237265:153237266:-_ENSMUSG00000061411_ENSMUST00000109784|mus_mus|mus_mus_mus_hu_False|8_18 (ssRNA)
RNA: GGGAGUUCUACAGUCCGACGAUCAAAAAAAAAAAAAAAAAAGUGUCCUUGUGCCCAAAGUCUCAGGUGCUUGGAGUGUGGCUAGAAACAGCUCUUUUGGAUCCCACCUCUUUCAAAAAACAGUGUACCAACUGGUGGAGGCAGCAACAGAGGAUUGAGCAUCA
B12: chr2:25965407:25965408:-_ENSG00000143970_ENST00000336112|hu_mus|FALSE|FALSE (ssRNA)
RNA: GGGAGUUCUACAGUCCGACGAUCAUGUGCUGCCGGAAUAAAAUCUCUAGGCAGGCUCUUUUCAUCAGAUGCUUGGCCUCUAGAGAAUAUGUAAUUCUCCUGGCCUAAAGUGGUUUGCUCACUCACUGGUGCCUCAGUCUUACCCAACAGAGGAUUGAGCAUCA
B13: chr2:209110096:209110097:-_ENSG00000138413_ENST00000345146|hu_hu|FALSE|FALSE (ssRNA)
RNA: GGGAGUUCUACAGUCCGACGAUCUUCUUCAAAGUUAUGUACCAGGUAUGUCACCUUUUGGGUUCCGUCACUUGGUGUGUAGGUUAUCUCUACUUUUCCAGGCCCAGGAACAACAAAAUCAGUUGCUCUGUAUUGAUCCCCAUACAACAGAGGAUUGAGCAUCA
B14: chr11:6247107:6247108:+_ENSMUSG00000020456_ENSMUST00000003461|mus_mus|FALSE|FALSE (ssRNA)
RNA: GGGAGUUCUACAGUCCGACGAUCAAACAUAGGUUCGUCCAUCUCAUUGUGGCCAUUUCGUCGAUAACACACCAGAUCAACUACAACAUCCUUGUGGAAGGUGUUUCUCCACUCAGCUGCCACCUUGCAUACAUACAUGACAGCCAACAGAGGAUUGAGCAUCA

This assay deals with T1, UNK ZnF1-3. Kind of assay: nsRBNS (natural sequence RNA bind-n-seq); RBNS binding buffer (assumed for nsRBNS): 25 mM Tris pH 7.5, 150 mM KCl, 3 mM MgCl2, 0.01% Triton X-100, 500 ug/ml BSA, 20 U/ml SUPERase-In, 4 C; UNK is unkempt and MSI1 is Musashi-1; names of the RNAs are library labels; protein concentration not given here; high values mean tight binding.
Consider B1, for which the binding signal was found to be 0.857 enrichment R. With B2 the figure was 0.574 enrichment R; with B3, 0.864 enrichment R. With B4 the figure was 1.33 enrichment R; with B5, 0.645 enrichment R; with B6, 5.88 enrichment R. With B7 the figure was 0.485 enrichment R. B8 came in with a binding signal of 7.14 enrichment R.

Consider B9, for which the binding signal is 0.937 enrichment R. In the case of B10, the binding signal is 8.18 enrichment R. With B11 the figure was 5.27 enrichment R. With B12 the figure was 0.767 enrichment R; with B13, 0.472 enrichment R. With B14 the figure was 0.764 enrichment R.

(Values after publication PMC12136788.)
